# Data reported in PubChem BioAssay (NCATS).
# Inconclusive results are not listed. Calls of active or inactive are those of the source. Calls follow the shape of the dose curve; as a rule, active = well fitted curve in the direction sought with a large enough effect; inconclusive = small, poorly fitted or top-dose-only effect, or another doubt; inactive = no such curve, though single readings can be large or run the other way.
# Target: Ferritin light chain (Equus caballus) (UniProt P02791)
# Test: qHTS Validation Assay for Identification of Novel General Anesthetics (AID 2323)
# Conditions: horse apoferritin, anesthetic-site fluorescent probe displacement; series mostly up to 76.9 µM; activity change, negative = inhibition: at the top concentration
# Text: Source: NIH Chemical Genomics Center [NCGC]
# Assay Submitter: Roderic Eckenhoff, University of Pennsylvania
# Screening Center PI: Christopher P. Austin, NIH
# Probe Development: NIH Chemical Genomics Center [NCGC]
# Anesthetic development has remained a largely empirical process. There are growing concerns about the cognitive effects of known general anesthetics and acceleration of the onset of neurodegenerative disease. The compounds' toxicity and multiple specific binding targets in the mammalian brain [4] has made them less attractive as drug leads. In this assay, a GABAergic mimetic model system, apoferritin and a profluorescent 1-aminoanthracene ligand (1-AMA), was used to construct a competitive binding assay for identification of novel general anesthetics. The assay was validated for 1-AMA using other known anesthetics, such as isoflurane (CID:3763) and propofol (CID: 4943), [6].
# [1] S.L. Bianchi, T. Tran, C. Liu, S. Lin, Y. Li, J.M. Keller, R.G. Eckenhoff, and M.F. Eckenhoff, Brain and behavior changes in 12-month-old Tg2576 and nontransgenic mice exposed to anesthetics. Neurobiol Aging 29 (2008) 1002-10.
# [2] Z. Xie, Y. Dong, U. Maeda, R.D. Moir, W. Xia, D.J. Culley, G. Crosby, and R.E. Tanzi, The inhalation anesthetic isoflurane induces a vicious cycle of apoptosis and amyloid beta-protein accumulation. J Neurosci 27 (2007) 1247-54.
# [3] P. Honegger, and J.M. Matthieu, Selective toxicity of the general anesthetic propofol for GABAergic neurons in rat brain cell cultures. J Neurosci Res 45 (1996) 631-6.
# [4] M.F. Eckenhoff, K. Chan, and R.G. Eckenhoff, Multiple specific binding targets for inhaled anesthetics in the mammalian brain. J Pharmacol Exp Ther 300 (2002) 172-9.
# [5] C.A. Butts, J. Xi, G. Brannigan, A.A. Saad, S.P. Venkatachalan, R.A. Pearce, M.L. Klein, R.G. Eckenhoff, and I.J. Dmochowski, Identification of a fluorescent general anesthetic, 1-aminoanthracene. Proc Natl Acad Sci U S A 106 (2009) 6501-6.
# [6] W.A. Lea, J. Xi, A. Jadhav, L. Lu, C.P. Austin, A. Simeonov, and R.G. Eckenhoff, A high-throughput approach for identification of novel general anesthetics. PLoS One 4 (2009) e7150.
# Three uL of reagents (free 1-AMA (50% saturated solution of 1-aminoanthracene
# in PBS) in columns 3, 4 as negative control and 1-AMA/apoferritin mixture (10 uM horse-spleen apoferritin in 50% saturated 1-aminoanthracene in PBS) in columns 1, 2, 5-48) was dispensed into 1536-well Greiner black assay plates. Compounds (23 nL) were transferred via Kalypsys pintool equipped with 1,536-pin array (10 nL slotted pins, V&P Scientific, San Diego, CA). Titration of the positive control, propofol, were delivered via pin transfer from separate control plates to the 2nd column of each assay plate. The starting concentration of the control, dissolved in DMSO, was at 160 mM, followed by two-fold dilution points in duplicate, for a total of 16 concentrations. The plates were incubated for 10 min at room temperature, and then read on an EnVision HTS multilabel reader (Perkin-Elmer, Waltham, MA) (end point read, 3 min/plate) using Fura2 BFP excitation filter (380 nm, bandwidth 10 nm) and fluorescein emission filter (535 nm, bandwidth 25 nm) set. A LANCE/DELFIA dichroic mirror with a cutoff wavelength at 400 nm was used to maximize signal accuracy and strength. Vehicle-only plates, with DMSO being pin-transferred to the entire column 5-48 compound area, were inserted uniformly at the beginning and the end of each library in order to monitor for and record any shifts in the background. Activity was computed as the normalized fluorescence response relative to free 1-AMA and 1-AMA/apoferritin complex values. Concentration-effect relationships were derived by using curve fitting algorithms developed in-house (http://ncgc.nih.gov/pub/openhts/). A four parameter Hill equation was fitted to the concentration-response data by minimizing the residual error between the modeled and observed responses.
# % is scaled to controls: 0 for no effect and ±100 for the full control effect.
# Chain of Ferritin light chain (Equus caballus) (P02791 2-175 limits assumed): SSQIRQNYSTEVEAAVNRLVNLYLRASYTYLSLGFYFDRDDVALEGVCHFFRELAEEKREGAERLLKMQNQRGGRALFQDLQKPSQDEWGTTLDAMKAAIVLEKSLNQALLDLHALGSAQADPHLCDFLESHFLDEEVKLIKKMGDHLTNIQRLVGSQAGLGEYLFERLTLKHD
SMILES,"activity change, negative = inhibition",outcome
CCOC(=O)N1CCC(=C2c3ccc(Cl)cc3CCc3cccnc32)CC1,98.9% (inactive),–
CC(C)(C)NCC(O)c1ccc(O)c(CO)c1 (stereo not drawn),–,inactive
Cc1[nH]c(=O)c(C#N)cc1-c1ccc2nccn2c1,38.1% (inactive),–
CCn1cc(C(=O)O)c(=O)c2cc(F)c(N3CCNC(C)C3)c(F)c21 (stereo not drawn),65.7% (inactive),–
Cc1ccc(N(CC2=NCCN2)c2cccc(O)c2)cc1,-12.7% (inactive),–
NC[C@H](O)c1ccc(O)c(O)c1,-0.791% (inactive),–
O=C1CCc2cc(OCCCCc3nnnn3C3CCCCC3)ccc2N1,-15.9% (inactive),–
Cc1ccccc1C(OCCN(C)C)c1ccccc1 (stereo not drawn),-5.65% (inactive),–
CC(C[N+](C)(C)C)OC(N)=O (stereo not drawn),6.45% (inactive),–
NC(=O)c1cnccn1,8.37% (inactive),–
CCCC(CCC)C(=O)O,-3.01% (inactive),–
Cc1[nH]c(=O)c(C#N)cc1-c1ccncc1,-4.3% (inactive),–
Cc1oncc1C(=O)Nc1ccc(C(F)(F)F)cc1,-11.3% (inactive),–
CNC[C@H](O)c1cccc(O)c1,-2.2% (inactive),–
CC(=O)Oc1ccccc1C(=O)O,3.47% (inactive),–
CC(C)C[C@H](NC(=O)[C@@H](O)[C@H](N)Cc1ccccc1)C(=O)O,-11% (inactive),–
CN1CCN(CCCN2c3ccccc3Sc3ccc(C(F)(F)F)cc32)CC1,7.26% (inactive),–
O=c1[nH]cnc2[nH]ncc12,1.35% (inactive),–
O=c1n(CCCN2CCN(c3cccc(Cl)c3)CC2)nc2ccccn12,239% (inactive),–

SMILES,"activity change, negative = inhibition",outcome
CCCCNc1cc(C(=O)O)cc(S(N)(=O)=O)c1Oc1ccccc1,23.8% (inactive),–
CC(C)NCC(O)COc1ccc(COCCOC(C)C)cc1 (stereo not drawn),-6.49% (inactive),–
CCN(CC)CCCC(C)Nc1ccnc2cc(Cl)ccc12 (stereo not drawn),1.21% (inactive),–
C1COC(NC(C2CC2)C2CC2)=N1,56.3% (inactive),–
NNCCc1ccccc1,-2.04% (inactive),–
CCOC(=O)C1=C[C@]2(CC)CCCN3CCc4c(n1c1ccccc41)[C@@H]32,9.13% (inactive),–
Clc1cccc(Cl)c1NC1=NCCN1,-4.39% (inactive),–
NCCCC(N)(C(=O)O)C(F)F (stereo not drawn),-4.62% (inactive),–
Cc1cn[nH]c1,-8.7% (inactive),–
O=NN(CCCl)C(=O)NCCCl,-3.16% (inactive),–
NS(=O)(=O)c1cc2c(cc1Cl)NC=NS2(=O)=O,-4.51% (inactive),–
N=c1nc(N2CCCCC2)cc(N)n1O,-1.75% (inactive),–
Nc1nc2ccc(OC(F)(F)F)cc2s1,-12.9% (inactive),–
N[C@@H]1CONC1=O,-1.49% (inactive),–
Cc1cnc(NC(=O)C2=C(O)c3ccccc3S(=O)(=O)N2C)s1,-12.1% (inactive),–
Cn1cnc([N+](=O)[O-])c1Sc1ncnc2nc[nH]c12,-1.96% (inactive),–
NCCc1ccc(O)c(O)c1,-4.16% (inactive),–
Nc1nc2c(ncn2COCCO)c(=O)[nH]1,-1.79% (inactive),–
O=C1CCC(N2C(=O)c3ccccc3C2=O)C(=O)N1 (stereo not drawn),-6.52% (inactive),–
